{"source": "PubChem BioAssay (EPA / NIEHS)", "note": "Records with an inconclusive call do not appear. The source made the active and inactive calls. The calls were made as follows: active = hit-call score of the fitted dose curve at least 0.9, where 1 is the maximum; inconclusive = response in the unintended direction; inactive = score below 0.9.", "data": [{"target": "human Beta-secretase (BACE), BACE1 (gene 23621) (UniProt P56817)", "sequence (P56817 whole entry, looked up)": "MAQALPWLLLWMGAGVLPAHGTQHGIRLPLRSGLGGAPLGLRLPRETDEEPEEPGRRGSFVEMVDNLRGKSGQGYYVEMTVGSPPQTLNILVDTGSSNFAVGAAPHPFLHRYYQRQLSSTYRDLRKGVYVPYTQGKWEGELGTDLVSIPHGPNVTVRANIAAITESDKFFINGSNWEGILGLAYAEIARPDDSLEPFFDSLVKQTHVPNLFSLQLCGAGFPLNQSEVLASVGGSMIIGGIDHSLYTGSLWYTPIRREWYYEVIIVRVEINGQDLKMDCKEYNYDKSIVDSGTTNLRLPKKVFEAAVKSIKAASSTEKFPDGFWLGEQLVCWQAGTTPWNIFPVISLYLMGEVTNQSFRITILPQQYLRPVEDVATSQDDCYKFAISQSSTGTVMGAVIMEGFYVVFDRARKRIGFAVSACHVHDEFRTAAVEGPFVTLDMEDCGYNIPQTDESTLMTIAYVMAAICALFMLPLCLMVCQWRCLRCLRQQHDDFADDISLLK", "test": "NVS_ENZ_hBACE: NovaScreen (NVS) Enzymatic Assay for human Beta-secretase (BACE) (AID 2283140);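 also: hits are inhibitors that reduce fluorescent substrate signal versus DMSO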", "in_short": "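Enzyme activity of SF9-produced BACE1 is measured cell-free by fluorescence, 1 hour post dosing, normalised to DMSO. Screening used 25 uM in duplicate, with concentration-response follow-up for actives.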", "values": [{"smiles": "CC[C@H](C)C(=O)O[C@H]1C[C@H](O)C=C2C=C[C@H](C)[C@H](CC[C@@H](O)C[C@@H](O)CC(=O)O)[C@H]21", "outcome": "inactive"}, {"smiles": "CCCCC(CC)C(=O)OCCOCCOCCOC(=O)C(CC)CCCC", "note": "(stereo unspecified)", "outcome": "inactive"}, {"smiles": "CCCCN1C(=O)[C@@H]([C@H](O)C2CCCCC2)NC(=O)C12CCN(Cc1ccc(Oc3ccc(C(=O)O)cc3)cc1)CC2", "outcome": "inactive"}, {"smiles": "O=C(N[C@H](CO)[C@H](O)c1ccc([N+](=O)[O-])cc1)C(Cl)Cl", "outcome": "inactive"}]}, {"target": "human Caspase 8 (CASP8), CASP8 (gene 841) (UniProt Q14790)", "sequence (Q14790 whole entry, looked up)": "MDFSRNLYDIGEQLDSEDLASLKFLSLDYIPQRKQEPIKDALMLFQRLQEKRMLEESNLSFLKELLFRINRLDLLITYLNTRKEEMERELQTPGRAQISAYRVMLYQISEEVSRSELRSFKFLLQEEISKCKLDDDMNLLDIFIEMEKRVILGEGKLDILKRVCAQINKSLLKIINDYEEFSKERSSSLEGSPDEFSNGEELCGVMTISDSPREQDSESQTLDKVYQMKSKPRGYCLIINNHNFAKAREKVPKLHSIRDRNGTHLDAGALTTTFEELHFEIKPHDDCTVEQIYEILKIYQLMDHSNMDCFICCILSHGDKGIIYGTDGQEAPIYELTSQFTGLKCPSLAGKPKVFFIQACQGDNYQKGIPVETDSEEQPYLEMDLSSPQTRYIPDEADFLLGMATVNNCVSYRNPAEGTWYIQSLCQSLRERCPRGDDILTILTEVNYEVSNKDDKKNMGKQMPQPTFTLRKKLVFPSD", "test": "NVS_ENZ_hCASP8: NovaScreen (NVS) Enzymatic Assay for human Caspase 8 (CASP8) (AID 2283146)", "in_short": "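The primary screen tested compounds in duplicate at a single 25 uM concentration, with actives followed up in concentration series. Activity of recombinant (E. coli) protease was measured by fluorescence 1 h post-dose, as signal loss against DMSO.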", "values": [{"smiles": "CC[C@H](C)C(=O)O[C@H]1C[C@H](O)C=C2C=C[C@H](C)[C@H](CC[C@@H](O)C[C@@H](O)CC(=O)O)[C@H]21", "outcome": "inactive"}, {"smiles": "CC(C)CCCCCCOC(=O)C1CCCCC1C(=O)OCCCCCCC(C)C", "note": "(stereo unspecified)", "outcome": "inactive"}, {"smiles": "COc1cc2c(c(OC)c1OC)-c1ccc(OC)c(=O)cc1[C@@H](NC(C)=O)CC2", "outcome": "inactive"}, {"smiles": "CCCCCCCCN(C)C", "outcome": "inactive"}]}, {"target": "human Casein Kinase 1-delta (CK1D), CSNK1D (gene 1453) (UniProt P48730)", "sequence (P48730 whole entry, looked up)": "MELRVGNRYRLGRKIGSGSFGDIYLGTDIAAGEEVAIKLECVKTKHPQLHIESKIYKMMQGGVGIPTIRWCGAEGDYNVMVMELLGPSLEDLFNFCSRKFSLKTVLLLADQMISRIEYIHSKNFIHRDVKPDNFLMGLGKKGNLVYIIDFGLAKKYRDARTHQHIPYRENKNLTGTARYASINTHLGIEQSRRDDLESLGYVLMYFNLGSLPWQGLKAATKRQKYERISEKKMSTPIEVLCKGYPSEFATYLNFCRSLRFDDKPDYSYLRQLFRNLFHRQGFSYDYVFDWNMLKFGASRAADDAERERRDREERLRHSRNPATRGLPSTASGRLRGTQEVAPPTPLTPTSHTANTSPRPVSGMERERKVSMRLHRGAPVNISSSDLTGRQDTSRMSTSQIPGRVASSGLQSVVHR", "test": "NVS_ENZ_hCK1D: NovaScreen (NVS) Enzymatic Assay for human Casein Kinase 1-delta (CK1D) (AID 2283148)", "in_short": "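Recombinant human CK1-delta, cell-free; fluorescent substrate with electrophoretic mobility-shift separation of product, read 1 h after dosing. Single 25 uM duplicate screen, then concentration-response up to 50 uM; loss of signal vs DMSO.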", "values": [{"smiles": "O=C(O)c1cccc(C[C@@H]2COc3ccc(OCc4nc5cc(F)ccc5s4)cc3[C@@H]2O)c1", "outcome": "inactive"}, {"smiles": "CCCc1ccccc1", "outcome": "inactive"}, {"smiles": "O=C(O)[C@H](O)[C@@H](O)C(=O)O", "outcome": "inactive"}]}, {"target": "human Elastase, ELANE (gene 1991) (UniProt P08246)", "sequence (P08246 whole entry, looked up)": "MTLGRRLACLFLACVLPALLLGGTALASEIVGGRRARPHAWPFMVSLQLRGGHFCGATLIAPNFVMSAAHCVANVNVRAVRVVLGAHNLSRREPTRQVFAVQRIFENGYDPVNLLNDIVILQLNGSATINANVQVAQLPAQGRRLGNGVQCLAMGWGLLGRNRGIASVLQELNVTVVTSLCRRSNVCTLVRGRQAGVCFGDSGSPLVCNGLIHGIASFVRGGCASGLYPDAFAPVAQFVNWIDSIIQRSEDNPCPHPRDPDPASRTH", "test": "NVS_ENZ_hElastase: NovaScreen (NVS) Enzymatic Assay for human Elastase (AID 2283153)", "in_short": "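Concentration-response to 50 uM max, run singly for chemicals passing a threshold (e.g., 30% inhibition) in a duplicate 25 uM single-point screen. Neutrophil-derived human elastase, absorbance read-out of enzyme activity at 1.5 h; DMSO baseline.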", "values": [{"smiles": "c1ccc2c(c1)-c1cccc3c1c-2cc1ccccc13", "outcome": "inactive"}, {"smiles": "CC(C)CCCCCCOC(=O)C1CCCCC1C(=O)OCCCCCCC(C)C", "note": "(stereo unspecified)", "outcome": "inactive"}, {"smiles": "CCn1nc(C)c2c1C(=O)NCC(c1ccc(O)cc1)=N2", "outcome": "inactive"}]}, {"target": "human Esterase Plasma (ES), BCHE (gene 590) (UniProt P06276)", "sequence (P06276 whole entry, looked up)": "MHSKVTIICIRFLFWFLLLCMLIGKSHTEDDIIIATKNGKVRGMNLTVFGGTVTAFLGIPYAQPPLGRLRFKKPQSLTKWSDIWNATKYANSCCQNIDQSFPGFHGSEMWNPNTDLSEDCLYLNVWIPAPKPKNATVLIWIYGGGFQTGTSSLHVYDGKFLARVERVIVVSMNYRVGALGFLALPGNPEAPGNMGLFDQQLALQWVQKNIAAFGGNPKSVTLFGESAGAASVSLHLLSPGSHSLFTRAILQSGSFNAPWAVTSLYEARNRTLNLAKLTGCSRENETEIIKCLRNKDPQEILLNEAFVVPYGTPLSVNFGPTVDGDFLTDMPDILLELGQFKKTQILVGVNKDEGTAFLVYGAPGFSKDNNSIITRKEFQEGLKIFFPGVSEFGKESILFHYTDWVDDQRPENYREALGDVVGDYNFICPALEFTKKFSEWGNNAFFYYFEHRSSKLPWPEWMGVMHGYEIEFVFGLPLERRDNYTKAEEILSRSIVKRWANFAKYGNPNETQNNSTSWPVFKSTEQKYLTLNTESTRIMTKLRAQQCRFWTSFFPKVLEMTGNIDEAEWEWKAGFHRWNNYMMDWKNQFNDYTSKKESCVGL", "test": "NVS_ENZ_hES: NovaScreen (NVS) Enzymatic Assay for human Esterase Plasma (ES) (AID 2283157)", "in_short": "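Primary single-concentration screen at 25 uM in duplicate, then concentration-response to a 50 uM top dose. Human plasma esterase activity detected colorimetrically after 0.25 h incubation, with DMSO as baseline.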", "values": [{"smiles": "CCCCOC(=O)c1ccccc1", "outcome": "inactive"}, {"smiles": "CCc1ccc(O)c(C(C)(C)C)c1", "outcome": "inactive"}, {"smiles": "CCN(CC)C(=S)SSC(=S)N(CC)CC", "outcome": "inactive"}, {"smiles": "CCn1nc(C)c2c1C(=O)NCC(c1ccc(O)cc1)=N2", "outcome": "inactive"}, {"smiles": "CCCCCCCCN(C)C", "outcome": "inactive"}]}, {"target": "Glycogen synthase kinase-3 beta (Homo sapiens) (UniProt P49841)", "sequence (P49841 whole entry, looked up)": "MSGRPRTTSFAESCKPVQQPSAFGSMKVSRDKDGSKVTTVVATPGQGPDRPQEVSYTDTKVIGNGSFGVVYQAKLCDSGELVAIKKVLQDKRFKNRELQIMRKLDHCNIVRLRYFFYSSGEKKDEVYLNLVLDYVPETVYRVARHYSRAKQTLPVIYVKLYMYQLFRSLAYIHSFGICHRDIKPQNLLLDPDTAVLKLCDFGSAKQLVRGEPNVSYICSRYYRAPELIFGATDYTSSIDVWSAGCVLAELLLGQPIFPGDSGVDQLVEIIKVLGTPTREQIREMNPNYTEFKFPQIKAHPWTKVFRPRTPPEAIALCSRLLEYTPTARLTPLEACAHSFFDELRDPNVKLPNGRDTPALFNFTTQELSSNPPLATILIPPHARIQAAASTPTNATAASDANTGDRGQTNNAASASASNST", "test": "NVS_ENZ_hGSK3b: NovaScreen (NVS) Enzymatic Assay for human Glycogen Synthase Kinase-3 beta (GSK3b) (AID 2283165)", "in_short": "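Recombinant enzyme with specific fluorescent substrate, 1 h, product separated by electrophoretic mobility shift. Primary duplicate screen at 25 uM; actives (e.g. 30% inhibition) followed in singleton concentration-response to 50 uM. Signal loss fitted versus DMSO.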", "values": [{"smiles": "C[C@]12C=CC(=O)C=C1CC[C@H]1[C@@H]3C[C@@H](O)[C@](O)(C(=O)CO)[C@@]3(C)C[C@H](O)[C@@]12F", "outcome": "inactive"}, {"smiles": "OCCNCCO", "outcome": "inactive"}, {"smiles": "O=C(O)c1cccc(C[C@@H]2COc3ccc(OCc4nc5cc(F)ccc5s4)cc3[C@@H]2O)c1", "outcome": "inactive"}, {"smiles": "O=C(O)c1ccc2c(c1)nc(C(=O)NC1CCN(C3CC3)CC1)n2Cc1cc(-c2ccc(Cl)s2)on1", "outcome": "inactive"}, {"smiles": "OCc1ccccc1", "outcome": "inactive"}, {"smiles": "OC[C@H]1O[C@@H]2O[C@H]3[C@H](O)[C@@H](O)[C@@H](O[C@H]4[C@H](O)[C@@H](O)[C@@H](O[C@H]5[C@H](O)[C@@H](O)[C@@H](O[C@H]6[C@H](O)[C@@H](O)[C@@H](O[C@H]7[C@H](O)[C@@H](O)[C@@H](O[C@H]1[C@H](O)[C@H]2O)O[C@@H]7CO)O[C@@H]6CO)O[C@@H]5CO)O[C@@H]4CO)O[C@@H]3CO", "outcome": "inactive"}, {"smiles": "CCCCCCCC1CCC(=O)O1", "note": "(stereo unspecified)", "outcome": "inactive"}]}]}
